# Key:
# Assay in all cases: DAPPL (digital affinity profiling via proximity ligation, sequencing); 10 mM Tris-HCl pH 7.5, 50 mM NaCl, 1 mM DTT, 4% glycerol, room temperature, 30 min; GST-TFs on glutathione beads, 16-mer random dsDNA library, 0.1% formaldehyde crosslink after washing; high values mean tight binding
# FEV = target: T1, FEV (Homo sapiens, UniProt Q99581 1-238); details: protein: recombinant; tags: N-terminal GST; dsDNA, one strand shown
# T1 sequence: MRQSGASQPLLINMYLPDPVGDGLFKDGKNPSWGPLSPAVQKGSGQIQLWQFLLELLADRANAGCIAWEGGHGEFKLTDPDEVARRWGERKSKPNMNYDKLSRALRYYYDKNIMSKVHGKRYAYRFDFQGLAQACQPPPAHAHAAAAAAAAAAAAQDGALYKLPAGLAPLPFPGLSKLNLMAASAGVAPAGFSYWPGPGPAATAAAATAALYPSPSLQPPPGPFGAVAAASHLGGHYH
# Method in brief: (§1)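 Pools were built from human transcription factors expressed in yeast as GST fusions, captured on glutathione beads and DNA-barcoded, along with a tag-only sample. Incubation with 200 nmole of a 16-mer random double-stranded DNA library lasted 30 min at room temperature in Tris/NaCl/DTT/glycerol buffer, and was followed by washing, 0.1% formaldehyde crosslinking, proximity ligation, PCR amplification and Illumina NextSeq500 sequencing. Binding signal is the quotient of each hexamer's read frequency for a factor and its frequency for the tag-only sample.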
# ETV5 = ETV5 (Homo sapiens, UniProt P41161 1-510); details: protein: recombinant; tags: N-terminal GST; dsDNA, one strand shown
# Sequence of ETV5 (P41161 whole entry): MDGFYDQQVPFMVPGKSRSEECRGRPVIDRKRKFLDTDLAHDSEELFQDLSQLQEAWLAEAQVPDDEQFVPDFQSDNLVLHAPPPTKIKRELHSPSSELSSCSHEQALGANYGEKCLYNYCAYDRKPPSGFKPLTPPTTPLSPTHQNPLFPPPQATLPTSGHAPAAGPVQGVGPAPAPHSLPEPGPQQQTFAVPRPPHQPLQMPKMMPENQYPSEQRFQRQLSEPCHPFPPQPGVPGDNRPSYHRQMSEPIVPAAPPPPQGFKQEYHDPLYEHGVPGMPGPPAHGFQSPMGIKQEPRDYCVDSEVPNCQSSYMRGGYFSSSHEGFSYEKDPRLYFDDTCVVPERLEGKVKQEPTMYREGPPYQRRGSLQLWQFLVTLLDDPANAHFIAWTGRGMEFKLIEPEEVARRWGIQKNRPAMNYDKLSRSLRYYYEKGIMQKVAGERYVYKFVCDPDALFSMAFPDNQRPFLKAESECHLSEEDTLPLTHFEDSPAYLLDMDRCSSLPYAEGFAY
# Method in brief: as §1
# HSF1 = HSF1 (Homo sapiens, UniProt Q00613 1-529); details: protein: recombinant; tags: N-terminal GST; chain copies: 3; dsDNA, one strand shown
# Sequence of HSF1 (Q00613 whole entry): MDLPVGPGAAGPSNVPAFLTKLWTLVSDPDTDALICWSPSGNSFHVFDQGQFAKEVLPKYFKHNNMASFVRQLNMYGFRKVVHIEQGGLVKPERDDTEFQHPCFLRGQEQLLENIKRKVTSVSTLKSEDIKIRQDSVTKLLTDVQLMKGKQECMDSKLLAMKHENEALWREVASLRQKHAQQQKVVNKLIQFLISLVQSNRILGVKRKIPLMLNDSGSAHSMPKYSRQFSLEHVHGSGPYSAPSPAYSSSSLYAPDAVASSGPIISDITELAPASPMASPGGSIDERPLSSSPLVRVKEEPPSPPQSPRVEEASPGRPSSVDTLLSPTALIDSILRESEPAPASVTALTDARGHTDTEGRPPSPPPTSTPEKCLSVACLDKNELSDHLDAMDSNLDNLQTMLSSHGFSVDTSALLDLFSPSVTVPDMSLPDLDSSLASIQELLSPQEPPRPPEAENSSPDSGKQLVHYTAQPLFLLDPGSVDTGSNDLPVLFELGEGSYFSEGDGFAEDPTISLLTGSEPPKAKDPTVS
# Method in brief: as §1
# SPIC = target: T2, SPIC (Homo sapiens, UniProt Q8N5J4 1-248); details: protein: recombinant; tags: N-terminal GST; dsDNA, one strand shown
# T2 sequence: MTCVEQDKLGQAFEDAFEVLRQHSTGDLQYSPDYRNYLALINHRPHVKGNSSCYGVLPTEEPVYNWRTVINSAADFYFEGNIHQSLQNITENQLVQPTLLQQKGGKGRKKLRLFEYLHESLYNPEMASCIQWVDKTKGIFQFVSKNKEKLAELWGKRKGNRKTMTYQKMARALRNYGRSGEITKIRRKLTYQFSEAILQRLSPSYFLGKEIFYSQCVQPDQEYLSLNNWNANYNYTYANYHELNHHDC
# Method in brief: as §1
# ELF4 = ELF4 (Homo sapiens, UniProt Q99607 1-663); details: protein: recombinant; tags: N-terminal GST; dsDNA, one strand shown
# Sequence of ELF4 (Q99607 whole entry): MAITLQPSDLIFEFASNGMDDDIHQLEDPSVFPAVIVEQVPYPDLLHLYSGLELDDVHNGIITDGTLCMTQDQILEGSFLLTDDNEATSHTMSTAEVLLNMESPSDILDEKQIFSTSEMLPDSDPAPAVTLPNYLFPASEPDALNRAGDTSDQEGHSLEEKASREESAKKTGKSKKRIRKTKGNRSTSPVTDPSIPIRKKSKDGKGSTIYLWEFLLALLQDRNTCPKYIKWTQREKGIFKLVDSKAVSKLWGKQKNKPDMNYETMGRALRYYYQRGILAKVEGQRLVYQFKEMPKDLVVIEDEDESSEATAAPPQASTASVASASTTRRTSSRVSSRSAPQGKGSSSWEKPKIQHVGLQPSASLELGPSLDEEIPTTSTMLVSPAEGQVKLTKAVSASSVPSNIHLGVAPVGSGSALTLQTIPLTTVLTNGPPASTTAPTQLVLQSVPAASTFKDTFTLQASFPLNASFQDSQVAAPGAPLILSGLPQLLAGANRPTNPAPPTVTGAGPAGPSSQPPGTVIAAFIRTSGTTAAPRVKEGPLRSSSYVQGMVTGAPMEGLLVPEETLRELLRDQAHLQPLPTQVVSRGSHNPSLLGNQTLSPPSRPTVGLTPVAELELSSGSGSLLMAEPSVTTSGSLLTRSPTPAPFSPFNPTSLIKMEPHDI
# Method in brief: as §1
# ELK4 = target: T3, ELK4 (Homo sapiens, UniProt P28324-2 1-405); details: protein: recombinant; tags: N-terminal GST; dsDNA, one strand shown
# T3 sequence: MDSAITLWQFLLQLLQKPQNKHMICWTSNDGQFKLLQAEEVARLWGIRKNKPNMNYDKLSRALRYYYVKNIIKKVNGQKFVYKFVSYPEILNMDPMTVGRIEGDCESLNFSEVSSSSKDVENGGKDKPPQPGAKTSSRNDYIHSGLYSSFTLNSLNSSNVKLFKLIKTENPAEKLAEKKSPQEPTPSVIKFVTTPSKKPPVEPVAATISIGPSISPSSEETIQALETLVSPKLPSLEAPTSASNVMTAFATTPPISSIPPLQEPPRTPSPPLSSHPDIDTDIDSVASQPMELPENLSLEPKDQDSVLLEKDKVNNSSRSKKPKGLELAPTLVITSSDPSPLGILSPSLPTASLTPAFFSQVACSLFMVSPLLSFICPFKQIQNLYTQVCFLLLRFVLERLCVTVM
# Method in brief: as §1
# ETV2 = target: T4, ETV2 (Homo sapiens, UniProt O00321 1-342); details: protein: recombinant; tags: N-terminal GST; dsDNA, one strand shown
# T4 sequence: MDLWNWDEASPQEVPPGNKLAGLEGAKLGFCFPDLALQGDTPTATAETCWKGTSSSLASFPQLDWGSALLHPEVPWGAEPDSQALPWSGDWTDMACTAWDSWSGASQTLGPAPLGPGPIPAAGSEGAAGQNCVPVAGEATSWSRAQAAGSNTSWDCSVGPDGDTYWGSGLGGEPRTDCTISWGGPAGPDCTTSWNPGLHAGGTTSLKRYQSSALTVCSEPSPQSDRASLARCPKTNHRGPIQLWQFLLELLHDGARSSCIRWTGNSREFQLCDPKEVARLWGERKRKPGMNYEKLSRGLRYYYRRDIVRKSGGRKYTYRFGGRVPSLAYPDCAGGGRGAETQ
# Method in brief: as §1
# ELF3 = target: T5, ELF3 (Homo sapiens, UniProt P78545 1-371); details: protein: recombinant; tags: N-terminal GST; dsDNA, one strand shown
# T5 sequence: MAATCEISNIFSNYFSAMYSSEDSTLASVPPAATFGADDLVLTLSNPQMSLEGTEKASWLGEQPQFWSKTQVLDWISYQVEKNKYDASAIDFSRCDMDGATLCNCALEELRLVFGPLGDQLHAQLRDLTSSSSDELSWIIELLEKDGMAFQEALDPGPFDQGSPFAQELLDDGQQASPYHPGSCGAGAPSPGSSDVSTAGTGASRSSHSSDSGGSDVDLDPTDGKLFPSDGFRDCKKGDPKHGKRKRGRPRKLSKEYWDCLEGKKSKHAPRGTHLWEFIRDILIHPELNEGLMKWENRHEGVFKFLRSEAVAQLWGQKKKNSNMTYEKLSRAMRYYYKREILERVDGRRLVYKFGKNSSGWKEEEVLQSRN
# Method in brief: as §1
# CRX = CRX (Homo sapiens, UniProt O43186 1-299); details: protein: recombinant; tags: N-terminal GST; dsDNA, one strand shown
# Sequence of CRX (O43186 whole entry): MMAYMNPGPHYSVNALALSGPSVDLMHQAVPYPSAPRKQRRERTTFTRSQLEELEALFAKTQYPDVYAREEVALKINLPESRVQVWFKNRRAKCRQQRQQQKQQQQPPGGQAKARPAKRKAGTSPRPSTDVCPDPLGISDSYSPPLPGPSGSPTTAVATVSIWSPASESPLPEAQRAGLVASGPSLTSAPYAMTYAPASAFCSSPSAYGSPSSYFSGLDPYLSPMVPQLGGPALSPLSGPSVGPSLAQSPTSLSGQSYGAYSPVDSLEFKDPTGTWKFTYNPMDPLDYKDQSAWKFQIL
# Method in brief: as §1
# ETV1 = ETV1 (Homo sapiens, UniProt P50549 1-477); details: protein: recombinant; tags: N-terminal GST; dsDNA, one strand shown
# Sequence of ETV1 (P50549 whole entry): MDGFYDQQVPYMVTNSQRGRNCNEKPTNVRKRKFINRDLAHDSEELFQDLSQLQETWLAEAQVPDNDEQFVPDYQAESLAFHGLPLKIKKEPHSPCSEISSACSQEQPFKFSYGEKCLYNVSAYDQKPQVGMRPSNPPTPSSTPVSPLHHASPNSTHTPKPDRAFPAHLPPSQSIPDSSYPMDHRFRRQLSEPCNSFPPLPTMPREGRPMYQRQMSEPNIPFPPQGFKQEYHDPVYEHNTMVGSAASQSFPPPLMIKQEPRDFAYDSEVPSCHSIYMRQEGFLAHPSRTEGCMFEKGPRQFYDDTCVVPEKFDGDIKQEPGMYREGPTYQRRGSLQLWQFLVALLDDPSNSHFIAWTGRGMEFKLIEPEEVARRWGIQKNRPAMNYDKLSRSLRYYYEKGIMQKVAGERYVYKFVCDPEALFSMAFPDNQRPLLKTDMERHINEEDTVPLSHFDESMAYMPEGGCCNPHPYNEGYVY
# Method in brief: as §1
# ERF = target: T6, ERF (Homo sapiens, UniProt P50548 1-548); details: protein: recombinant; tags: N-terminal GST; dsDNA, one strand shown
# T6 sequence: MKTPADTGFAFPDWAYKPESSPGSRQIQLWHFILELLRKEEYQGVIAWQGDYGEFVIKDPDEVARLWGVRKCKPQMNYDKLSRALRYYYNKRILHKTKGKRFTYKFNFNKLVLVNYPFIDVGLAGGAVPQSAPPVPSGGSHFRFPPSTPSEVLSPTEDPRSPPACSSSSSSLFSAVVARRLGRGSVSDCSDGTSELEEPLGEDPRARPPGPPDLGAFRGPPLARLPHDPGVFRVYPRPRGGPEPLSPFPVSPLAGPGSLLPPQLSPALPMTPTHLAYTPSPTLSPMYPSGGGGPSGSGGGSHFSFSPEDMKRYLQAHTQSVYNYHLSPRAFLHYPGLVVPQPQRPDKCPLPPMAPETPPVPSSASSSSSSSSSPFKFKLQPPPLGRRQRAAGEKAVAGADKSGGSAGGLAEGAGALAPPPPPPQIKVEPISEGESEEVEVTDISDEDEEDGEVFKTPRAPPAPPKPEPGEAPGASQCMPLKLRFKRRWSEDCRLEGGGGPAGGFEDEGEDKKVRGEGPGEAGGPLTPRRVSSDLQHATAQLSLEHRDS
# Method in brief: as §1
# ETV3L = target: T7, ETV3L (Homo sapiens, UniProt Q6ZN32 1-361); details: protein: recombinant; tags: N-terminal GST; dsDNA, one strand shown
# T7 sequence: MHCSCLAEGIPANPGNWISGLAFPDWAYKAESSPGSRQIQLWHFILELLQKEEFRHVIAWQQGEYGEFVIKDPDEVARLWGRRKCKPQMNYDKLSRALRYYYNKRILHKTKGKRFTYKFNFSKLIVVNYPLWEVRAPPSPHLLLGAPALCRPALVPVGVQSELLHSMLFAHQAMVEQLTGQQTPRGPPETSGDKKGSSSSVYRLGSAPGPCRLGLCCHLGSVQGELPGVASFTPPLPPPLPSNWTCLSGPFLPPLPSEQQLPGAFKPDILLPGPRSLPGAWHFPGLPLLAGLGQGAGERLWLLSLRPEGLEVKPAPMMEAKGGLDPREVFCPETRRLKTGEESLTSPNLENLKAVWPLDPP
# Method in brief: as §1
# ETS2 = target: T8, ETS2 (Homo sapiens, UniProt P15036 1-469); details: protein: recombinant; tags: N-terminal GST; dsDNA, one strand shown
# T8 sequence: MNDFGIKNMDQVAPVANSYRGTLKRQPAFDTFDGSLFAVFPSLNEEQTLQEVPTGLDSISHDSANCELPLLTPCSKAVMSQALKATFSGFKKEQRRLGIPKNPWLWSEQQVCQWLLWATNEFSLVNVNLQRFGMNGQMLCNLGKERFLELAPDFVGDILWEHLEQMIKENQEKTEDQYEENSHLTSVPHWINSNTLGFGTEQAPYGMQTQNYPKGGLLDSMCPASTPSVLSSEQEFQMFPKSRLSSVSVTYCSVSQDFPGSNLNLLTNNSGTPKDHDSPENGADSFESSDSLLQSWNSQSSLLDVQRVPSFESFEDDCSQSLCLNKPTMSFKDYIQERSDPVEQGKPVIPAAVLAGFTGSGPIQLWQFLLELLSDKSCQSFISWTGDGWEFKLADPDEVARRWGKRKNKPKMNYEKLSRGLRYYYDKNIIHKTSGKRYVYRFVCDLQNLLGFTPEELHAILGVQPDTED
# Method in brief: as §1
# SPDEF = target: T9, SPDEF (Homo sapiens, UniProt O95238 1-335); details: protein: recombinant; tags: N-terminal GST; dsDNA, one strand shown
# T9 sequence: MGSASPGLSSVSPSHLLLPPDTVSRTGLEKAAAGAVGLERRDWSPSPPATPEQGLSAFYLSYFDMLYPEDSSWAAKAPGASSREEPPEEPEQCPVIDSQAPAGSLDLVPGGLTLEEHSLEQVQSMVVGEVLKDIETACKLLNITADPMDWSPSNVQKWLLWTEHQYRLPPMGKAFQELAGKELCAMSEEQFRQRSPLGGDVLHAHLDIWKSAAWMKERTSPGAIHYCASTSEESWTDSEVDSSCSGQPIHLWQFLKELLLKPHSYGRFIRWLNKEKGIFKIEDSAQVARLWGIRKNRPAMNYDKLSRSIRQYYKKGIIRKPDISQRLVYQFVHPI
# Method in brief: as §1
# ETV7 = target: T10, ETV7 (Homo sapiens, UniProt Q9Y603 1-341); details: protein: recombinant; tags: N-terminal GST; dsDNA, one strand shown
# T10 sequence: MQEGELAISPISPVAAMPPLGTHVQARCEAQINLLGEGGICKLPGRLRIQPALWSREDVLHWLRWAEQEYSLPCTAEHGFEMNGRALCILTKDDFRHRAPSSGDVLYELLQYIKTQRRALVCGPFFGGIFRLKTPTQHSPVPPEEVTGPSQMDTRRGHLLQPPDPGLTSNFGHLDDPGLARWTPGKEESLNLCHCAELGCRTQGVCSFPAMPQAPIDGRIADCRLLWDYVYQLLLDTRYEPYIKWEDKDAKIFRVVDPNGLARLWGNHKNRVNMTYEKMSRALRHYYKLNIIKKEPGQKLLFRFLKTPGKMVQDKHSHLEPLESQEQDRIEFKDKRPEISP
# Method in brief: as §1
# ELF5 = target: T11, ELF5 (Homo sapiens, UniProt Q9UKW6-2 1-255); details: protein: recombinant; tags: N-terminal GST; dsDNA, one strand shown
# T11 sequence: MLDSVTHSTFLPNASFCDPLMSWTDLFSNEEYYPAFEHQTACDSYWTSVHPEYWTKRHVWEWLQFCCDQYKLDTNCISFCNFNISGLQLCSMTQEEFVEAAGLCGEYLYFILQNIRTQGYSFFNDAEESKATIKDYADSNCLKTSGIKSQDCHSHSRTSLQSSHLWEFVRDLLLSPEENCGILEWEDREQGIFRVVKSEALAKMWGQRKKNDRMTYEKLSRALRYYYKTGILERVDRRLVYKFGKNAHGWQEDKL
# Method in brief: as §1
# ETV3 = target: T12, ETV3 (Homo sapiens, UniProt P41162-2 1-143); details: protein: recombinant; tags: N-terminal GST; dsDNA, one strand shown
# T12 sequence: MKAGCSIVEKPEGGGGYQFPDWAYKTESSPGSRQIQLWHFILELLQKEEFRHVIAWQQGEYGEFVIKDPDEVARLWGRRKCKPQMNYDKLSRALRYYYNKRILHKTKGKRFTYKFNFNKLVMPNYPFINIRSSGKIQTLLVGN
# Method in brief: as §1
# ETV6 = ETV6 (Homo sapiens, UniProt P41212 1-452); details: protein: recombinant; tags: N-terminal GST; dsDNA, one strand shown
# Sequence of ETV6 (P41212 whole entry): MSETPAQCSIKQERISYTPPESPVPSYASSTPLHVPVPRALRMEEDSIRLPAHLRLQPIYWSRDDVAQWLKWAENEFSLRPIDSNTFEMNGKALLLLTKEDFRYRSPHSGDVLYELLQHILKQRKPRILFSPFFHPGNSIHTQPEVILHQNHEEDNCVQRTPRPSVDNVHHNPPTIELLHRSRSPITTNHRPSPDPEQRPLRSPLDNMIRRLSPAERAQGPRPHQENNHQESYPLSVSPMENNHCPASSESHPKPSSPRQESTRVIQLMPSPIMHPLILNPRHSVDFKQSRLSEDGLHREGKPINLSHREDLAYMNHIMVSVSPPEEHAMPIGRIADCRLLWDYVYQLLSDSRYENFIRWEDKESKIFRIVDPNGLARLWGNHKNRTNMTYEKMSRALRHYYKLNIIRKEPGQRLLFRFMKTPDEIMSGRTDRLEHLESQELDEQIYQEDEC
# Method in brief: as §1
sequence,measurement,setting,value
TGCGAT,binding signal,FEV,"1.08 fold enrichment (6-mer frequency, TF over GST control)"
same,binding signal,ETV5,"1.1 fold enrichment (6-mer frequency, TF over GST control)"
same,binding signal,HSF1,"1.23 fold enrichment (6-mer frequency, TF over GST control)"
same,binding signal,SPIC,"1.3 fold enrichment (6-mer frequency, TF over GST control)"
same,binding signal,ELF4,"1.2 fold enrichment (6-mer frequency, TF over GST control)"
same,binding signal,ELK4,"1.2 fold enrichment (6-mer frequency, TF over GST control)"
same,binding signal,ETV2,"1.17 fold enrichment (6-mer frequency, TF over GST control)"
same,binding signal,ELF3,"1.03 fold enrichment (6-mer frequency, TF over GST control)"
same,binding signal,CRX,"1.43 fold enrichment (6-mer frequency, TF over GST control)"
same,binding signal,ETV1,"1.06 fold enrichment (6-mer frequency, TF over GST control)"
same,binding signal,ERF,"1.24 fold enrichment (6-mer frequency, TF over GST control)"
same,binding signal,ETV3L,"1.27 fold enrichment (6-mer frequency, TF over GST control)"
same,binding signal,ETS2,"1.14 fold enrichment (6-mer frequency, TF over GST control)"
same,binding signal,SPDEF,"1.15 fold enrichment (6-mer frequency, TF over GST control)"
same,binding signal,ETV7,"1.23 fold enrichment (6-mer frequency, TF over GST control)"
same,binding signal,ELF5,"1.11 fold enrichment (6-mer frequency, TF over GST control)"
same,binding signal,ETV3,"1.23 fold enrichment (6-mer frequency, TF over GST control)"
same,binding signal,ETV6,"1.16 fold enrichment (6-mer frequency, TF over GST control)"

# Source: article PMC7862700, “An all-to-all approach to the identification of sequence-specific readers for epigenetic DNA modifications on cytosine”
